Laboratory results: the supplement of paper PMC6555819

system: VDR:RXRa (NR concentration 270 nM, RXRa partner concentration 90 nM); assay: PBM binding z-score (relative to random genomic background probes); higher = stronger binding; sequences stand for … in GC…GCGATTGACAGCGTAGAATGAAGG
Description: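 Protein-binding microarray (Agilent 4x180K custom design, double-stranded 60-nt probes: 5' GC cap, 34-nt variable region, 24-nt constant primer region; full probe sequence given). Purified or IVT nuclear receptor:RXRα heterodimers (3:1 NR:RXRα, mostly 270:90 nM) or homodimers were incubated for 1 h in PBS with 2% milk and no ligand, then detected with Alexa488 antibodies. Fluorescence from o1-orientation probes (~5 replicates averaged) was converted to z-scores against 500 random hg19 background probes. Variable regions are seed direct-repeat (DR0–DR5) sites, all their single-nucleotide variants and half-site ablations.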

| Sequence | PBM binding z-score |
| --- | --- |
| GGAACGAGGGCAAACTTGATAGCATCTGTCGACG | 1.42 |
| CAGCCTCGGTCAGGGCCAGTATAGGAGGAACGTT | -0.628 |
| CAAACTTGGTCACGAAAGGTCAAAGTCGAATGAC | 5.37 |
| CGTCCAAGGTCAGCAGGTCCGTGAAAGCGACGTG | 6 |
| TCATGTAGATCAATAGAGGTTAAGAAAGTGCGCT | 1.93 |
| CCTAGTTAGTCAAGGTCACACACGCTATAGGTAC | 4.26 |
| ACAGACAGGTGATGACGGTAACTCAGGCTATCAT | -0.308 |
| AGAATGCGGTTATACGTAGATCAGGGAAGAAAGT | -0.334 |
| ATCTCTAGGTAAGACTCAGTTCAGTAAAGAACGC | 1.12 |
| TCTTGTAGATCAGCAGGTTACGAAAGCTGGCCAA | -0.0746 |
| TTACCAAGGTGAAAGTTCGTTGATGCACGCCTTG | 2.12 |
| CGTCCAAGGTCAAGGTCAGTGACAGAGACTCGAA | 4.83 |
| TCTATTAGTTGAATGGCAACCGACGAGTCCGTTT | 0.746 |
| GCGACTGGGGCAAAGCAGGTTACCAGAAGGTTGG | 0.13 |
| CGTCAAAGTTCAACTAAGGGAACGTAAAGCACGC | 4.35 |
| GCTCGGAGGACAGGGTCAGAGCTTTGTCCGTAGA | 1.08 |
| GATACAGGGTCAGGGCCAGAGTACGCGTATTGAT | 3.14 |
| CCTGCTAGGTCATGGTCAGCTAATCTACAGTATG | 1.7 |
| GCATATAGGTAATACAAGGTGAAAGCCCGATTGT | 0.178 |
| AGTCAAAGTTCATATAGGTAACGTAAGATATGCT | 4.4 |

| Sequence | PBM binding z-score |
| --- | --- |
| TCTATTAGTTGATGAGGGCAACCGAAACAGCGGA | 1.15 |
| TCATACAGGTAAACAGGTGAAAGTCCGTAAGTTA | 1.2 |
| CCTGCTCGGTCATGGTCAGCTAATCTACAGTATG | -0.315 |
| ATCTCTAGGTAAAGTTTAGTGAAAGATCGATAGA | 0.28 |
| ATCTCCAGGTAAAGTTCAGTGAAAGATCGATAGA | 1.83 |
| ATATGTAGGTTAGCTGGGGTCTTTCAGACTAGGC | 1.28 |
| AGAACGAGGGCAATGGGTTGATAGCACGGGTGGC | 5.47 |
| ATCTCTAGGTAACCAAGTACAGTGAATGCCGAAC | 1.19 |
| GCTGCTAGGTCAGGTTGGTCAGCCAACGGGTACG | 0.447 |
| GTACCAAGGTGAATAGGCCGTTGATGAGTAGGCG | -0.0408 |
| CCTGCTAGGTGATGGTCAGCTAATCTACAGTATG | -0.759 |
| TTACCAAGGTGAAGGCCGTTGATCCCTCTGTAGA | -0.121 |
| TTACCAAGGTGAGCTGAGGTAGTTGATCCAACTC | -0.45 |
| AGAACGAGGGCAATGAGTTGATAGCTCGGGTGGC | 4.8 |
| TCTATTAGCTGAAGGGCAACCGACGAGTCCGTTT | 0.475 |
| CTCGAACGGTCGTGCTCAGGTGAGTATACCAAAC | -0.344 |
| GGAACGAGGGCATTCGAATTGATAGCATGGCGAT | 1.13 |
| TCGTGTAGATCAAGCAGGTTAAGAAAGCCTGAGT | 0.56 |
| TCAGACAGGTGAAGGTTACTCAGGTACGCAGTCG | 1.69 |
| TCATATAGCTAAAAGGTGAAAGTCGGTGTGGTAA | 0.864 |
